# This is a sample that favours compounds with a hit; in the whole collection about 1.2% have one here.
# VLA-4 inh: inhibition in a human VLA-4 binding assay. P13612. VLA-4 expressing cells, ligand binding flow cytometry. inhibition, % (about 7 µM as worked out from the volumes in the protocol). 0.2% of 330,000 active. AID 2557; in the data active means inhibition above about 50%
# GPR7 antag: human neuropeptides B/W receptor 1 antagonism; P48145; GPR7-expressing cells, fluorescence antagonist assay; inhibition, % at 4.4 µM; 1.1% of 290,000 active; in the data active means inhibition above about 16%, passing the limit was not always enough;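 further: cells stimulated with the agonist NPW; 0% = agonist with vehicle and 100% = vehicle without agonist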
# GASC-1 inh: inhibitors of human GASC-1 (JMJD2C) demethylase; GST-JMJD2C(1-420) H3K9me3 demethylation, DELFIA europium; Q9H3R0; inhibition, % at 2.35 µM; 0.069% of 330,000 active;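 active means more than half of a compound's replicate wells show inhibition beyond 50%, single wells judged on their own value; inconclusive means some, but no more than half, of replicates pass 50% inhibition; inactive means no replicate passes 50% inhibition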;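 further: signal counts dimethyl H3K9 product captured on neutravidin plate; 0% = median of DMSO wells and 100% = 0.3 times that DMSO median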
# pCIP destab: lowers stability of the mouse p/CIP coactivator protein. Q05BA5. F442A p/CIP-EGFP cells, EGFP fluorescence, 16 h. decrease of EGFP signal, % at 10 µM. 0.01% of 290,000 active;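 active means EGFP signal decrease of at least 30% at 10 µM or well 3 SD below plate mean, unless failing retest; inactive means the rest, including hits failing retest or dose response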
# GPR7 antag conf: human GPR7 antagonism, confirmation assay; shares compounds with GPR7 antag; GPR7-expressing cells, calcium fluorescence antagonist mode; inhibition, % at 4.4 µM; 52% of 2,400 active; AID 1952; in the data active means inhibition above about 24%;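 further: stimulated with the GPR7 agonist NPW; 0% = agonist plus vehicle and 100% = vehicle alone without agonist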
# MCHR1 antag: counter-screen for GPR7 antagonists: antagonists of human MCHR1 | inhibition, % at 4.4 µM | MCHR1-expressing cells, fluorescence antagonist assay | shares compounds with GPR7 antag | AID 2148 | 62% of 2,400 active; in the data active means inhibition above about 22%;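 further: 0% = vehicle with agonist and 100% = vehicle without agonist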
# VLA-4 allo CP: human VLA-4 allosteric modulation in cherry picked compounds | U937 cells, HUTS-21 LIBS mAb binding, flow cytometry; LDV ligand present at threefold Kd | 2% of 1,300 active | shares compounds with VLA-4 inh | inhibition, % at 6.7 µM; in the data active means inhibition above about 40%;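 further: 0% = ligand without compound and 100% = no ligand background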
# Starred values were filed as active, the others as inactive; i = inactive; ? = inconclusive; . = not tested or not shown; ! = repeats disagree.
SMILES,VLA-4 inh,GPR7 antag,GASC-1 inh,pCIP destab,VLA-4 allo CP,others
COc1cccc2cc(-c3nc4ccccc4[nH]3)c(=O)oc12,4.8,-13.0,0.1,-10.6,.,
O=C(CSc1ccc([N+](=O)[O-])cn1)Nc1nccs1,6.8,-4.6,16.7,-2.7,.,
COC(=O)C1CCN(C(=O)COC(=O)c2cc(-c3cccs3)nn2-c2ccccc2)CC1,17.3,.,-2.7,.,.,
Cc1[nH]c2c(ccc3cccnc32)c1C,18.1,4.4,9.4,2.3,.,
Cc1ccc(NC(=S)N2CCN(S(=O)(=O)c3ccc(F)cc3)CC2)cc1,10.7,7.4,-2.5,-22.2,.,
Cc1cc(OC(=O)c2cc(F)c(F)cc2Cl)nc(C)n1,62.6*,8.8,-10.1,-2.7,14.4,
CCc1ccc(C(c2c(C)nn(-c3ccccc3)c2N)c2c(C)nn(-c3ccccc3)c2N)cc1,-1.8,3.9,-4.7,-14.9,.,
Cn1cccc1C(=O)NC(=O)COC(=O)c1ccc(O)cc1,-6.6,-3.2,10.2,-13.7,.,
COc1ccccc1-c1nnc2sc(-c3ccc(N(C)C)cc3)nn12,22.9,18.3,3.2,-3.0,.,
CCCOc1ccccc1/C=C(\C#N)C(=O)Nc1cccnc1,12.4,-2.2,4.6,25.3,.,
CC(=O)NC(CC(=O)OC(C)C(=O)Nc1ncc(Cl)cc1Cl)c1ccccc1 (stereo not drawn),-6.3,-10.5,-11.4,12.9,.,
Cc1cc(C2(c3ccc(O)c(C)c3)C(=O)Nc3ccccc32)ccc1O,23.8,-11.5,-8.7,-1.3,.,
CN1CC(=O)N(CC(=O)Nc2ccc(Br)cc2F)C1=O,69.6*,-4.5,9.7,2.3,-2.2,
Nc1ccc(CCNc2ncnc3c2ncn3[C@@H]2O[C@H](CO)[C@@H](O)[C@H]2O)cc1,17.9,.,-7.9,.,5.7,
CCCN(S(=O)(=O)c1ccccc1F)S(=O)(=O)c1ccccc1Br,2.0,-14.4,-10.3,-9.7,.,
Nc1cc(Cl)ccc1C(=O)OCC(=O)N1CCCCCC1,14.0,.,2.4,.,-9.5,
CC1CC(C)CN(CCCNC(=O)c2ccc3nc(N4CCCCC4)sc3c2)C1 (stereo not drawn),39.8,-2.1,-2.0,-0.4,.,
CCOc1ccc(Oc2c(/C=N/NC(=O)COc3ccccc3OC)c(C)nn2-c2ccccc2)cc1,46.1,35.4*,3.6,-7.0,2.9,GPR7 antag conf=32.7*;MCHR1 antag=47.3*
CCN1CCCC1CNC(=O)C(=O)NC1CC1 (stereo not drawn),45.9,-0.2,27.6,-4.7,-2.0,
O=C(Nc1ccc2ccccc2n1)Nc1cccs1,0.1,-8.1,-1.4,-1.3,.,
CCc1ccc(NC(=O)Cn2cnc([N+](=O)[O-])c2)cc1,53.8*,8.8,6.1,0.1,7.0,
Cc1ccc2c(c1)c1c(n2CC(O)CNC2CCCCC2)CCCC1 (stereo not drawn),51.8*,32.4*,-1.5,1.5,17.9,GPR7 antag conf=55.9*;MCHR1 antag=53.7*
CCCCC[C@@H]1C=C(C(=O)O)[C@H](c2ccc(CC)cc2)N1S(=O)(=O)c1ccc(C)cc1,35.1,.,22.5,.,-0.8,
O=C(NCCCn1cccn1)C1CCC(=O)N(CCc2ccccc2)C1 (stereo not drawn),-82.0,-6.9,-6.2,-3.4,.,
COCCNCC(=O)Nc1ccc(OC(F)(F)F)cc1,-18.6,-7.1,1.2,-14.3,.,
SMILES,VLA-4 inh,GPR7 antag,GASC-1 inh,pCIP destab,VLA-4 allo CP,others
C=C1CC(C(=O)N/N=C/c2ccccc2)C1,41.9,-7.3,-15.0,-2.5,-21.6,
COc1ccc(NC(=O)Cc2ccc(Cl)c(Cl)c2)cn1,7.6,5.3,-8.2,-1.0,.,
CC(C)C(NS(=O)(=O)c1ccc2c(c1)oc(=O)n2C)C(=O)N1CCN(c2ccccc2F)CC1 (stereo not drawn),53.4*,.,.,-8.6,-13.5,
O=C(CCC(=O)Nc1ccc(F)cc1)N/N=C/c1ccncc1,56.4*,-9.6,-3.0,10.6,0.0,
Cc1c(Cl)ccc2sc(NC(=O)c3ccco3)nc12,53.5*,0.6,19.7,-2.1,2.0,
Cc1c(S(=O)(=O)N2CCCC(C)C2)c(=O)n(C)c(=O)n1C (stereo not drawn),6.8,.,-2.8,.,.,
Cc1cc(OC(=O)c2c(Cl)cc(Cl)cc2Cl)nc(C)n1,14.0,-0.7,4.9,-7.1,.,
COc1ccc(CN2C(=O)c3cccnc3C2=O)cc1S(=O)(=O)N1CC(C)Oc2ccccc21 (stereo not drawn),56.4*,1.1,-14.5,7.1,-0.1,
O=c1c(O)c(-c2cc(O)c(O)c(O)c2)oc2cc(O)cc(O)c12,56.1*,.,.,.,5.1,
CC(=O)c1ccc(NC(=O)COC(=O)/C=C/c2cccs2)cc1,-6.0,.,1.2,.,.,
O=C(NC(Nc1nc2ccc([N+](=O)[O-])cc2s1)(C(F)(F)F)C(F)(F)F)c1cccnc1,1.8,-1.4,5.3,1.7,.,
CCCCCC1CC(CC(=O)Nc2ccc([N+](=O)[O-])cc2)C(=O)O1 (stereo not drawn),-9.6,-0.3,10.4,23.3,.,
N#Cc1c2c(c(-n3cnc4ccccc43)n3c1nc1ccccc13)CCC2,93.7*,0.6,5.5,-7.9,-0.1,
CCN(C[C@H]1N[C@@](Cc2ccccc2)(C(=O)OC)[C@H]2C(=O)N(Cc3ccccc3)C(=O)[C@@H]12)C(=O)COC,-9.9,.,.,.,2.7,
Fc1ccccc1CNc1ccc(Cl)cc1,4.0,-7.8,6.3,5.9,.,
Fc1ccc(NCc2ccccc2F)cc1Cl,50.2*,-2.2,8.6,-1.0,1.3,
COC(=O)c1ccc([C@H]2C=C(C(=O)O)O[C@@H](OCc3ccc(CO)cc3)C2)cc1,18.9,.,-28.8,-4.7,.,
COc1cccc(CNS(=O)(=O)c2ccc3c(c2)C(C)(C)C(=O)N3C)c1,-13.2,-2.4,-8.8,-14.8,-5.8,
Cc1ccc(S(=O)(=O)n2cnc3cc([N+](=O)[O-])ccc32)c(C)c1C,-4.3,-17.0,38.5,1.6,.,
CC1CCN(c2nc(-c3cccnc3)nc3scc(-c4ccccc4)c23)CC1,1.6,0.2,6.0,-1.4,.,
CC(O)CNc1nc2ccccc2n1CC(=O)NCC(F)(F)F (stereo not drawn),-5.1,-5.9,1.2,-8.4,.,
O=C(NCc1cccc(Br)c1)C1CC(c2ccccc2C(F)(F)F)=NO1 (stereo not drawn),9.0,.,3.0,8.9,.,
CCCc1nc2ccccc2c(=O)n1/N=C/c1ccccc1O,90.6*,-4.4,9.4,7.6,-0.2,
Cc1ccc2[nH]c3c(NCCN4CCOCC4)ncnc3c2c1,.,4.5,10.9,7.6,.,
COc1ccccc1NS(=O)(=O)c1cc(NC(=O)CNC(=O)c2ccc(C)s2)ccc1Cl,11.0,-8.3,8.7,2.7,.,
CN(C(=O)Nc1cnc2ccccc2c1)c1ccccc1,-15.3,10.1,-5.7,-1.9,.,
c1ccc(COC(CN2CCCCCC2)CN2CCCCCC2)cc1,5.3,15.4,-4.9,-7.7,.,
